The source of these data is PubChem BioAssay.

Values joined by “and” are separate entries in the source; they are usually repeats but may differ in a detail not shown here. Identical values can stand only once. Active and inactive are the calls of the source. Rule as the data show it, unless noted: active = inhibition above about 80%; inactive = the rest.

The nature of one assay: HDN33 neuroblastoma growth inhibition, cell-based, chromothripsis tumors, cisplatin or BGB combos (AID 1671450).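 Also: cells exposed to compound for four days; 0% = vehicle DMSO and 100% = cell killing by high DMSO.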 Particulars: HDN33 neuroblastoma cells, BGB combo, at 5 µM, stronger effect = higher value.
As a reminder, the inhibition is the drop in the measured response relative to a control, in per cent. In the case of `O=c1[nH]cnc2c1ncn2C1CCC(CO)O1` (stereo not drawn), the inhibition is -15.1%.

With `Nc1nc(Cl)nc2c1ncn2C1CC(O)C(CO)O1` (stereo not drawn), the inhibition is 83.3% and 87.6%.

As for `Nc1ccn(C2CCC(CO)O2)c(=O)n1` (stereo not drawn), the inhibition was -33.4%.

Still in this assay, the particulars now being: HDN33 neuroblastoma cells, at 0.5 µM, stronger effect = higher value.
As to `O=c1[nH]cnc2c1ncn2C1CCC(CO)O1` (stereo not drawn), the inhibition was -10.3% (inactive).

In the case of `Nc1nc(Cl)nc2c1ncn2C1CC(O)C(CO)O1` (stereo not drawn), the inhibition was 6.11% (inactive) and 14.7% (inactive).

Take `Nc1ccn(C2CCC(CO)O2)c(=O)n1` (stereo not drawn): the inhibition is -28.1% (inactive).

The assay is the same for the next values; noted with them: HDN33 neuroblastoma cells, cisplatin combo, at 5 µM, stronger effect = higher value.
Consider `O=c1[nH]cnc2c1ncn2C1CCC(CO)O1` (stereo not drawn), for which the inhibition was determined as 0.055%.

As for `Nc1nc(Cl)nc2c1ncn2C1CC(O)C(CO)O1` (stereo not drawn), the inhibition is 79% and 81.5%.

As to `Nc1ccn(C2CCC(CO)O2)c(=O)n1` (stereo not drawn), the inhibition is -14%.

Still in this assay, the particulars now being: HDN33 neuroblastoma cells, measured here: with BGB IC20 combination, at 0.5 µM, stronger effect = higher value.
As to `O=c1[nH]cnc2c1ncn2C1CCC(CO)O1` (stereo not drawn), the inhibition is -9.52%.

Take `Nc1nc(Cl)nc2c1ncn2C1CC(O)C(CO)O1` (stereo not drawn): the inhibition is 10.3% and 9.34%.

As to `Nc1ccn(C2CCC(CO)O2)c(=O)n1` (stereo not drawn), the inhibition was -28.7%.

The assay is the same for the next values; noted with them: HDN33 neuroblastoma cells, measured here: with cisplatin IC20 combination, at 0.5 µM, stronger effect = higher value.
As for `O=c1[nH]cnc2c1ncn2C1CCC(CO)O1` (stereo not drawn), the inhibition is -5.77%.

Turning to `Nc1nc(Cl)nc2c1ncn2C1CC(O)C(CO)O1` (stereo not drawn), the inhibition was -1.24% and 16.1%.

With `Nc1ccn(C2CCC(CO)O2)c(=O)n1` (stereo not drawn), the inhibition is -15.2%.

The assay is the same for the next values; noted with them: HDN33 neuroblastoma cells, single agent, at 5 µM, stronger effect = higher value.
Consider `O=c1[nH]cnc2c1ncn2C1CCC(CO)O1` (stereo not drawn), for which the inhibition is -6.37%.

In the case of `Nc1nc(Cl)nc2c1ncn2C1CC(O)C(CO)O1` (stereo not drawn), the inhibition was 84.5% and 87.2%.

For the molecule `Nc1ccn(C2CCC(CO)O2)c(=O)n1` (stereo not drawn), the inhibition was -52.9%.

The next assay in a line: ICB984 medulloblastoma cell growth inhibition, synergistic combos for chromothripsis tumors, cisplatin or BGB combos (AID 1671451; call rule not given here;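 also: cells exposed for 96 hours before readout; 0% = vehicle DMSO and 100% = killing by high DMSO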). The note with it: ICB984 medulloblastoma cells, drug combinations, BGB IC20 combo, at 0.005 µM, stronger effect = higher value.
On to `O=c1[nH]cnc2c1ncn2C1CCC(CO)O1` (stereo not drawn), for which the inhibition was found to be 3.8%.

As to `Nc1nc(Cl)nc2c1ncn2C1CC(O)C(CO)O1` (stereo not drawn), the inhibition is -1.92% and -30.4%.

With `Nc1ccn(C2CCC(CO)O2)c(=O)n1` (stereo not drawn), the inhibition was -1.06%.

The same assay, now with this note: ICB984 medulloblastoma cells, drug combinations, BGB IC40 combo, at 0.005 µM, stronger effect = higher value.
In the case of `O=c1[nH]cnc2c1ncn2C1CCC(CO)O1` (stereo not drawn), the inhibition is -17.3%.

Regarding `Nc1nc(Cl)nc2c1ncn2C1CC(O)C(CO)O1` (stereo not drawn), the inhibition is -14.5% and -25.7%.

Turning to `Nc1ccn(C2CCC(CO)O2)c(=O)n1` (stereo not drawn), the inhibition was -15.6%.

The assay is the same for the next values; noted with them: ICB984 medulloblastoma cells, drug combinations, BGB IC40 combo, at 0.05 µM, stronger effect = higher value.
In the case of `O=c1[nH]cnc2c1ncn2C1CCC(CO)O1` (stereo not drawn), the inhibition was -42.9%.

Consider `Nc1nc(Cl)nc2c1ncn2C1CC(O)C(CO)O1` (stereo not drawn), for which the inhibition was -14.6% and -11.7%.

As to `Nc1ccn(C2CCC(CO)O2)c(=O)n1` (stereo not drawn), the inhibition was -24.6%.

Staying with this assay, now noted: ICB984 medulloblastoma cells, drug combinations, at 0.5 µM, stronger effect = higher value.
On to `O=c1[nH]cnc2c1ncn2C1CCC(CO)O1` (stereo not drawn), for which the inhibition was -12.4% (inactive).

Turning to `Nc1nc(Cl)nc2c1ncn2C1CC(O)C(CO)O1` (stereo not drawn), the inhibition was -34.2% (inactive) and -10.6% (inactive).

As to `Nc1ccn(C2CCC(CO)O2)c(=O)n1` (stereo not drawn), the inhibition is -11.4% (inactive).

Staying with this assay, now noted: ICB984 medulloblastoma cells, drug combinations, cisplatin combo, at 0.05 µM, stronger effect = higher value.
For `O=c1[nH]cnc2c1ncn2C1CCC(CO)O1` (stereo not drawn), the inhibition was -46.9%.

As for `Nc1nc(Cl)nc2c1ncn2C1CC(O)C(CO)O1` (stereo not drawn), the inhibition was -18.7% and -11.7%.

Turning to `Nc1ccn(C2CCC(CO)O2)c(=O)n1` (stereo not drawn), the inhibition is -24.6%.
